Values joined by “and” are separate entries in the source; they are usually repeats but may differ in a detail not shown here. Equal entries are not always repeated. Out of some 5,500 compounds screened, about 2,000 (36%) were called active. About 18% were inconclusive and are not listed. Rule as the data show it: active = normalized growth mostly below about 0.91 (no sharp cut-off); inconclusive = no clear call, values can overlap the other calls; inactive = mostly above about 0.92. The list shows a part of the results.
Test: chemical genetic growth profiling, strain panel (AID 1159580);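 also: tested at 20 µM; growth read once vehicle control cultures reached saturation at 30 °C; 1 = growth at the plate median or of vehicle wells; lower values mean less growth of the strain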
Settings: S. cerevisiae deletion strains, growth OD

Measured: normalized growth

OC1C(O)C(O)C(O)C(O)C1O (stereo not given)
inactive: locus YAL013W, strain DEP1, active compounds read low 0.998 | locus YAL021C, strain ccr4, active compounds read low 0.996 | locus YAL026C, strain drs2, active compounds read low 1 | locus YAL030W, strain snc1, active compounds read low 0.997 | locus YBL061C, strain skt5, active compounds read low 0.998 | locus YBR009C, strain hhf1, active compounds read low 1.01 | locus YBR021W, strain FUR4, active compounds read low 1.08 | locus YBR023C, strain chs3, active compounds read low 0.997 | locus YBR171W, strain sec66, active compounds read low 1 | locus YBR229C, strain ROT2, active compounds read low 0.957 | locus YBR231C, strain swc5, active compounds read low 0.999 | locus YBR279W, strain paf1, active compounds read low 1 | locus YCL011C, strain gbp2, active compounds read low 1.01 | locus YCL016C, strain dcc1, active compounds read low 1.01 | locus YCL029C, strain bik1, active compounds read low 0.981 | locus YCL061C, strain MRC1, active compounds read low 0.996 | locus YCL069W, strain vba3, active compounds read low 0.999 | locus YCR088W, strain abp1, active compounds read low 1 | locus YDL005C, strain med2, active compounds read low 1 | locus YDL035C, strain GPR1, active compounds read low 1 | locus YDL040C, strain nat1, active compounds read low 1 | locus YDL074C, strain BRE1, active compounds read low 0.962 | locus YDL101C, strain DUN1, active compounds read low 0.989 | locus YDL134C, strain PPH21, active compounds read low 0.99 | locus YDL185W, strain tfp1, active compounds read low 0.966 | locus YDL192W, strain arf1, active compounds read low 0.977 | locus YDR001C, strain nth1, active compounds read low 0.998 | locus YDR069C, strain doa4, active compounds read low 0.999 | locus YDR101C, strain arx1, active compounds read low 0.976 | locus YDR137W, strain rgp1, active compounds read low 1 | locus YDR150W, strain NUM1, active compounds read low 0.99 | locus YDR159W, strain sac3, active compounds read low 0.993 | locus YDR162C, strain NBP2, active compounds read low 0.994 | locus YDR195W, strain ref2 0.984 | locus YDR297W, strain sur2, active compounds read low 1 | locus YDR318W, strain mcm21, active compounds read low 0.992 | locus YDR334W, strain swr1, active compounds read low 0.994 | locus YDR335W, strain msn5, active compounds read low 1 | locus YDR388W, active compounds read low 0.989 | locus YDR392W, strain spt3, active compounds read low 0.999 | locus YDR502C, strain sam2, active compounds read low 0.986 | locus YEL003W, strain gim4, active compounds read low 1.01 | locus YEL037C, strain rad23, active compounds read low 1 | locus YEL061C, strain CIN8 (second series), active compounds read low 1 | locus YEL061C, strain CIN8, active compounds read low 0.983 | locus YER015W, strain faa2, active compounds read low 0.993 | locus YER016W, strain bim1, active compounds read low 0.991 | locus YER110C, active compounds read low 0.982 | locus YER111C, strain swi4, active compounds read low 1 | locus YER155C, strain BEM2 (second series), active compounds read low 1.01 | locus YER155C, strain BEM2, active compounds read low 0.999 | locus YER167W, strain BCK2, active compounds read low 0.995 | locus YFR010W, strain ubp6, active compounds read low 1 | locus YGL078C, strain dbp3, active compounds read low 0.973 | locus YGL086W, strain mad1, active compounds read low 0.979 | locus YGL167C, strain pmr1, active compounds read low 1 | locus YGL173C, strain kem1, active compounds read low 1.01 | locus YGL227W, strain vid30, active compounds read low 1.01 | locus YGL240W, strain doc1, active compounds read low 0.989 | locus YGL248W, strain PDE1, active compounds read low 0.969 | locus YGL253W, strain hxk2, active compounds read low 1 | locus YGR135W, strain pre9, active compounds read low 1.02 | locus YGR252W, strain gcn5, active compounds read low 0.924 | locus YHR013C, strain ard1, active compounds read low 1 | locus YHR027C, strain rpn1, active compounds read low 1 | locus YHR030C, strain SLT2, active compounds read low 0.975 and 1 | locus YHR079C, strain IRE1 (second series), active compounds read low 0.99 | locus YHR079C, strain IRE1, active compounds read low 0.973 | locus YHR094C, strain hxt1, active compounds read low 0.996 | locus YHR129C, strain ARP1, active compounds read low 0.993 | locus YHR142W, strain chs7, active compounds read low 1.01 | locus YHR200W, strain rpn10, active compounds read low 0.971 | locus YIL066C, strain RNR3, active compounds read low 0.979 | locus YIL073C, strain SPO22, active compounds read low 0.994 | locus YIL125W, strain kgd1, active compounds read low 0.98 | locus YIR030C, strain dcg1, active compounds read low 0.995 | locus YJL092W, strain hpr5, active compounds read low 1 | locus YJL095W, strain BCK1 (second series), active compounds read low 1 | locus YJL095W, strain BCK1, active compounds read low 0.991 | locus YJL115W, strain asf1, active compounds read low 1 | locus YJL129C, strain trk1, active compounds read low 1.02 | locus YJL134W, strain LCB3, active compounds read low 0.995 | locus YJL154C, strain vps35, active compounds read low 1 | locus YJL164C, strain tpk1, active compounds read low 0.999 | locus YJL166W, strain qcr8, active compounds read low 1.01 | locus YJL168C, strain set2, active compounds read low 0.998 | locus YJL187C, strain SWE1 (second series), active compounds read low 0.97 | locus YJL187C, strain SWE1, active compounds read low 1.01 | locus YJR043C, strain POL32, active compounds read low 0.995 | locus YJR066W, strain TOR1, active compounds read low 0.956

Source: PubChem BioAssay AID1159580 (chemical genetic matrix, 2015)
